Seven compounds from PubChem BioAssay (EPA / NIEHS) can be followed below.

Experiment [1] can be described thus: ATG_CRE_CIS: Attagene CIS-FACTORIAL HepG2 Assay for human cAMP Responsive Element (CRE) binding protein 3 (AID 2282926). The following applies: HepG2 CRE cis-reporter, Attagene multiplexed mRNA; actives raise or lower the signal. An outline of the steps: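 Multiplexed transcription-unit reporters transfected into HepG2; 24 h dosing; RT-PCR/capillary electrophoresis fluorescence read-out; bidirectional fit vs DMSO.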

Experiment [2] deals with CCAAT/enhancer-binding protein beta (Homo sapiens) (UniProt P17676). The experiment is described as follows: ATG_C_EBP_CIS: Attagene CIS-FACTORIAL HepG2 Assay for human CCAAT/Enhancer Binding Protein (C/EBP) beta (AID 2282927). The following applies: HepG2 Attagene cis-factorial transcription factor reporter; actives raise or lower the signal. An outline of the steps: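 Endogenous C/EBPb-driven reporter transcripts measured in transfected human HepG2 cells at 24 h via RT-PCR and capillary electrophoresis of labelled fragments. Activity fitted in both directions relative to DMSO baseline.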

A short description of experiment [3]: ATG_CMV_CIS: Attagene CIS-FACTORIAL HepG2 Assay for human CMV (Internal Marker) (AID 2282928).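 Also: endpoint acts as a background internal control marker rather than a target.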 The following applies: HepG2 CMV promoter reporter, transcription factor profiling; actives raise or lower the signal. Put shortly:
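Cell system: HepG2, transiently transfected multiple reporter units under cis promoters. Exposure: 24 h. Detection: RT-PCR, FAM labeling, HpaI digestion, capillary electrophoresis. Analysis: bidirectional, DMSO baseline.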

Experiment [4] can be described thus: ATG_DR4_LXR_CIS: Attagene CIS-FACTORIAL HepG2 Assay for human Liver X Receptor (LXR), DR4 submotif (AID 2282929). As to conditions: HepG2 Attagene DR4 cis-reporter, mRNA transcription; actives raise or lower the signal. Put shortly: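 Measures endogenous transcription factor activity via a DR4-driven reporter transcript in human HepG2 cells. Compounds incubated 24 h; mRNA quantified by RT-PCR and capillary electrophoresis, analysed as gain or loss of signal versus DMSO.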

Experiment [5] in a line: ATG_AP_1_CIS: Attagene CIS-FACTORIAL HepG2 Assay for human Activator Protein 1 (AP-1) (AID 2282931). As to conditions: HepG2 Attagene cis-factorial AP-1 reporter mRNA; actives raise or lower the signal. Put shortly:
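Bidirectional concentration-response fitting against DMSO controls. Underlying signal: reporter mRNA from cis-promoter constructs in transiently transfected HepG2, measured after 24 h by RT-PCR and capillary electrophoresis.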

Experiment [6] can be described thus: ATG_BRE_CIS: Attagene CIS-FACTORIAL HepG2 Assay for human Bone Morphogenetic Protein (BMP) Response Element (BRE) (AID 2282933). The following applies: HepG2 BMP response element reporter, Attagene transcription factor profiling; actives raise or lower the signal. An outline of the steps: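 Read-out: reporter mRNA induction quantified by RT-PCR and capillary electrophoresis after 24 h chemical exposure of transfected HepG2 cells. Endogenous factor activity on the BMP response element; gain or loss fitted against DMSO baseline.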

Experiment [7] in a line: ATG_E_Box_CIS: Attagene CIS-FACTORIAL HepG2 Assay for human Enhancer Box (E-box) (AID 2282936). The following applies: HepG2 E-box cis-reporter transcription, actives raise or lower the signal. Put shortly: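 Cells: HepG2 (human liver), transient MRTU transfection. Exposure 24 h. RNA → oligo(dT) RT → PCR → 6-FAM label → HpaI → CE. Activity fitted both directions relative to DMSO.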

Experiment [8] in a line: ATG_M_19_CIS: Attagene CIS-FACTORIAL HepG2 Assay for M19 Transcription Factor (Internal Marker) (AID 2282939). As to conditions: HepG2 Attagene CIS-FACTORIAL M19 internal marker reporter; actives raise or lower the signal. Put shortly: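 Readout: fluorescent reporter-transcript fragments by capillary electrophoresis after RT-PCR. Human HepG2 liver cells carried transfected MRTU constructs reporting endogenous transcription-factor activity; exposure 24 h. Gain or loss of signal fitted relative to DMSO.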

A short description of experiment [9]: ATG_GATA_CIS: Attagene CIS-FACTORIAL HepG2 Assay for human GATA Binding Protein (AID 2282944). As to conditions: HepG2 GATA cis-element reporter, Attagene multiplex mRNA; actives raise or lower the signal. Put shortly:
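Read-out: fluorescent reporter mRNA fragments resolved by capillary electrophoresis after RT-PCR. Human liver HepG2 cells carried transiently transfected cis-regulated reporter constructs; chemicals incubated 24 h; gain or loss of signal fitted relative to DMSO.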

Experiment [10] can be described thus: ATG_ISRE_CIS: Attagene CIS-FACTORIAL HepG2 Assay for human Interferon Regulatory Factor 1 (IRF1) binding to an Interferon-Stimulated Response Element (ISRE) (AID 2282948). As to conditions: HepG2 ISRE cis-reporter (Attagene), mRNA transcription readout; actives raise or lower the signal. An outline of the steps: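 Quantitation relies on labelled RT-PCR fragments separated by capillary electrophoresis. Human HepG2 cells bearing cis-promoter reporter constructs were treated 24 h; DMSO served as baseline for bidirectional fitting.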

A short description of experiment [11]: ATG_M_32_CIS: Attagene CIS-FACTORIAL HepG2 Assay for M32 Transcription Factor (Internal Marker) (AID 2282949).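 Also: background control marker of the multiplexed CIS panel rather than a real target.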 The following applies: HepG2 Attagene cis-factorial M32 reporter, mRNA; actives raise or lower the signal. An outline of the steps:
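Fluorescent capillary electrophoresis peaks of HpaI-digested, FAM-labelled RT-PCR reporter products give the signal. Source: transiently transfected human liver HepG2 cells, 24 h after chemical dosing; bidirectional fitting against DMSO.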

The nature of experiment [12]: ATG_M_06_CIS: Attagene CIS-FACTORIAL HepG2 Assay for M06 Transcription Factor (Internal Marker) (AID 2282950). The following applies: HepG2 Attagene CIS-FACTORIAL M06 internal marker reporter; actives raise or lower the signal. Put shortly:
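Terse: HepG2, transient MRTU transfection (FuGene 6), 24 h dosing; total RNA, oligo(dT) RT, PCR, FAM label, HpaI cut, capillary electrophoresis; bidirectional fit vs DMSO baseline; background-control endpoint.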

Experiment [13] in a line: ATG_MRE_CIS: Attagene CIS-FACTORIAL HepG2 Assay for human Metal Responsive Element (MRE) (AID 2282954). As to conditions: HepG2 MRE cis-reporter transcription, Attagene multiplex; actives raise or lower the signal. An outline of the steps: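 Transient MRTU transfection of HepG2 (FuGene 6); 24 h dosing; total RNA → oligo(dT) RT, PCR, 6-FAM primer extension, HpaI cut, CE. Bidirectional fit vs DMSO.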

In experiment [14] the target is Paired box protein Pax-6 (Homo sapiens) (UniProt P26367). Description: ATG_Pax6_CIS: Attagene CIS-FACTORIAL HepG2 Assay for human Paired Box 6 (PAX6) (AID 2282956). As to conditions: HepG2 CIS-FACTORIAL PAX6 reporter transcription, RNA readout; actives raise or lower the signal. An outline of the steps:
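After twenty-four hours of chemical exposure, transfected HepG2 cells are harvested for RNA. Cis-promoter reporter transcripts are amplified, fluorescently labelled and sized by capillary electrophoresis, with gain and loss of signal scored against DMSO.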

Experiment [15] in a line: ATG_PXRE_CIS: Attagene CIS-FACTORIAL HepG2 Assay for human Pregnane X Receptor Element (PXRE) (AID 2282957). The following applies: HepG2 Attagene CIS-FACTORIAL PXRE reporter, mRNA; actives raise or lower the signal. Put shortly: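 Cells: HepG2, transiently transfected reporter units under cis promoter control. Exposure: 24 h. Detection: reporter mRNA via RT-PCR/CE fluorescence; bidirectional fitting, DMSO-referenced.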

The nature of experiment [16]: ATG_Sox_CIS: Attagene CIS-FACTORIAL HepG2 Assay for human SRY-box transcription factor (SOX) (AID 2282960). The following applies: HepG2 Attagene cis-factorial SOX reporter, mRNA; actives raise or lower the signal. An outline of the steps:
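After 24 h of chemical treatment, transfected HepG2 reporter cells are lysed for total RNA. Transcript levels come from RT-PCR with labelled primer extension and capillary electrophoresis, analysed bidirectionally versus DMSO.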

For experiment [17], the target named is Transcription factor Sp1 (Homo sapiens) (UniProt P08047). The experiment is described as follows: ATG_Sp1_CIS: Attagene CIS-FACTORIAL HepG2 Assay for human Specificity Protein 1 (Sp1) (AID 2282961). As to conditions: HepG2 Sp1 cis-reporter transcription, actives raise or lower the signal. Put shortly: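 Sp1-driven reporter mRNA, read as capillary electrophoresis fluorescence after RT-PCR, in transiently transfected HepG2 cells dosed for 24 h; signal change in either direction relative to DMSO.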

Experiment [18] in a line: ATG_TA_CIS: Attagene CIS-FACTORIAL HepG2 Assay for human TA Basal Promoter (AID 2282964). As to conditions: HepG2 Attagene CIS-factorial TA basal promoter reporter; actives raise or lower the signal. Put shortly: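 Transfected HepG2, 24 h compound exposure; RNA → RT-PCR → FAM primer extension → HpaI cut → CE fluorescence. Gain/loss-of-signal fitted against DMSO negative control. Background-control readout.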

Experiment [19] can be described thus: ATG_TCF_b_cat_CIS: Attagene CIS-FACTORIAL HepG2 Assay for human T-Cell-Factor with beta-catenin (TCF/b-cat) (AID 2282965). As to conditions: HepG2 TCF/beta-catenin cis-reporter transcription, actives raise or lower the signal. Put shortly:
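Endogenous TCF/LEF activity read as reporter transcript level via RT-PCR and capillary electrophoresis fluorescence in transfected HepG2, 24 h exposure; gain or loss of signal fitted against DMSO controls.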

The nature of experiment [20]: ATG_TAL_CIS: Attagene CIS-FACTORIAL HepG2 Assay for human TAL Basal Promoter (AID 2282966).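 Also: background control endpoint measuring basal TAL promoter reporter mRNA not a specific factor.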 The following applies: HepG2 Attagene cis-factorial TAL promoter reporter; actives raise or lower the signal. An outline of the steps:
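RT-PCR plus capillary electrophoresis quantifies reporter mRNA induction in transiently transfected HepG2 cells after 24 h chemical treatment. DMSO serves as negative control and baseline for bidirectional fitting.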

Activity calls are given as the source filed them. The calls were made as follows: active = hit-call score of the fitted dose curve at least 0.9, where 1 is the maximum; inactive = score below 0.9.

Chain of CCAAT/enhancer-binding protein beta (Homo sapiens) (P17676 whole entry, looked up, the tested form may be a part): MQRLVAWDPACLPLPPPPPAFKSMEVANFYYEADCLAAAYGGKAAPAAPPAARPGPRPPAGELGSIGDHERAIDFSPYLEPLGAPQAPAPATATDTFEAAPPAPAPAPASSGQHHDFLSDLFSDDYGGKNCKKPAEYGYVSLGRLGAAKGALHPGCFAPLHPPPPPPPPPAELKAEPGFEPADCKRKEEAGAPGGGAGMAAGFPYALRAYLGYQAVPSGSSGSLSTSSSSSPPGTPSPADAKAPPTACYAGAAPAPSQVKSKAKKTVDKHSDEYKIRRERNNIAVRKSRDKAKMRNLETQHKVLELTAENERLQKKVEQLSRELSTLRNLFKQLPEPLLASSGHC
Chain of Transcription factor Sp1 (Homo sapiens) (P08047 whole entry, looked up): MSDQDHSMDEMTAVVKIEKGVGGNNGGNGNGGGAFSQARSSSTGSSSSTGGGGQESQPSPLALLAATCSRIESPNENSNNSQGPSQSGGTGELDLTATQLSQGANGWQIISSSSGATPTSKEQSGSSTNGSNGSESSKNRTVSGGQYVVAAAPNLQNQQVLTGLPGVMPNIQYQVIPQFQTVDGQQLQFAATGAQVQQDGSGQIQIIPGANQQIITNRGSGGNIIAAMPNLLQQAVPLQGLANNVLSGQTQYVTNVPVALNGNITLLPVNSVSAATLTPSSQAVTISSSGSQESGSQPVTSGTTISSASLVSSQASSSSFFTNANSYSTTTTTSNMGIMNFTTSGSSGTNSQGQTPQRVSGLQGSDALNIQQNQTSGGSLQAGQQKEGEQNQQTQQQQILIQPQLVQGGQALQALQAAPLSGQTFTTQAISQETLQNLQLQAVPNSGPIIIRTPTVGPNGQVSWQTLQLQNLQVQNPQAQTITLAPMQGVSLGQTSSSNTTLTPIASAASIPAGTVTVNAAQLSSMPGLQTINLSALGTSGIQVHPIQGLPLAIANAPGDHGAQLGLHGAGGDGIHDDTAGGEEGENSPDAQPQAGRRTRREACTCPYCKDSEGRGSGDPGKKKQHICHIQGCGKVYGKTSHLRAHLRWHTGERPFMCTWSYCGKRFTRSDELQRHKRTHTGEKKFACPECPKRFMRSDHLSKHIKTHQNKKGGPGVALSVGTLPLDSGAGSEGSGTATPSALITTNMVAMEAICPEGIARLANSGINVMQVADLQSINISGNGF
Chain of Paired box protein Pax-6 (Homo sapiens) (P26367 whole entry, looked up): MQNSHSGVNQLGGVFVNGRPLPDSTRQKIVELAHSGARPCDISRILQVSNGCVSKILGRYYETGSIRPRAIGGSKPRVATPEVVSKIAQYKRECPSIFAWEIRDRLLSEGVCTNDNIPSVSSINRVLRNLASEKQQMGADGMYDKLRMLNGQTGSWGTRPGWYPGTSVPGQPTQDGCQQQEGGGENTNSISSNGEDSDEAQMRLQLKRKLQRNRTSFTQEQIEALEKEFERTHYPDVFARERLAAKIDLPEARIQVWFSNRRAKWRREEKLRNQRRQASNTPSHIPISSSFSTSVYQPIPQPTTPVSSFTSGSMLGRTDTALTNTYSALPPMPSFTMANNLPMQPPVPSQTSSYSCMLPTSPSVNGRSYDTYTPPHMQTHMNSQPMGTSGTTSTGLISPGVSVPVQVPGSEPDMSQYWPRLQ

As to `Clc1ccccn1`, the call in experiment [1], in [2], in [3], in [4], in [5] and in experiment [6] was inactive. The outcome in experiment [7], in experiment [8], in experiment [9], in [10], in [11] and in experiment [12] was inactive. The result in [13], in experiment [14], in experiment [15], in [16], in experiment [17] and in [18] was inactive. Further, the call in experiment [19] and in [20] was inactive.

Turning to `CCC(C)NC(N)=O` (stereo not given), the call in experiment [1], in [2], in experiment [3], in [4], in experiment [5] and in experiment [6] was inactive. Moreover, the outcome in experiment [7], in experiment [8], in [9], in experiment [10], in experiment [11] and in experiment [12] was inactive. Besides, the compound was classed as inactive in [13], in experiment [14], in experiment [15], in experiment [16], in [17] and in [18]. The call in [19] and in experiment [20] was inactive.

Usually AC50 stands for the concentration giving half of the maximal activity seen. Take `C=C(C)C(=O)OCCCCCC`: the call in [1], in experiment [2], in experiment [3], in experiment [4], in experiment [5] and in experiment [6] was inactive. For the same compound, the outcome in [7], in experiment [8], in [9], in experiment [10], in experiment [11] and in [12] was inactive. Further, the outcome in [13], in experiment [14], in [16], in experiment [17], in experiment [18] and in experiment [19] was inactive. For the same compound, the call in [20] was inactive. For the same compound, the AC50 in experiment [15] was 26.5 µM (active).

With `C=C(C)C(=O)OCC1CCCO1` (stereo not given), the outcome in experiment [1], in [2], in experiment [3], in experiment [4], in [5] and in experiment [6] was inactive. In addition, the outcome in experiment [7], in experiment [8], in [9], in [10], in experiment [11] and in experiment [12] was inactive. Also, the outcome in experiment [13], in [14], in experiment [15], in experiment [16], in experiment [17] and in experiment [18] was inactive. The outcome in experiment [19] and in experiment [20] was inactive.

Regarding `CN1CCCC1`, the compound was called inactive in experiment [1], in experiment [2], in experiment [3], in experiment [4], in experiment [5] and in experiment [6]. Further, the result in experiment [7], in experiment [8], in experiment [9], in experiment [10], in experiment [11] and in experiment [12] was inactive. For the same compound, the result in [13], in experiment [14], in experiment [15], in experiment [16], in [17] and in experiment [18] was inactive. In addition, the compound was called inactive in experiment [19] and in experiment [20].

For `CCCCCCC1CCCC(=O)O1` (stereo not given), the compound was called inactive in experiment [1], in [2], in experiment [3], in experiment [4], in experiment [5] and in experiment [6]. The compound was called inactive in [8], in experiment [9], in experiment [10], in [11], in experiment [12] and in experiment [13]. In addition, the outcome in [14], in [16], in [17], in experiment [18], in experiment [19] and in [20] was inactive. Moreover, the values for the AC50 in [7] and in experiment [15] were 75.2 µM (active) and 37.5 µM (active), respectively.

Take `CC=CC(=O)O`: the result in experiment [1], in experiment [2], in experiment [3], in [4], in [5] and in experiment [6] was inactive. Further, the outcome in experiment [7], in experiment [8], in [9], in experiment [10], in experiment [11] and in [12] was inactive. Further, the outcome in experiment [13], in experiment [14], in [15], in experiment [16], in experiment [17] and in experiment [18] was inactive. Moreover, the compound was classed as inactive in experiment [19] and in experiment [20].
